Screening results from PubChem.
In the library only some 3.1% were active in any assay of this set; here they are far more common.
KCC2 mod: KCC2 (human) Cl- transport modulation; Q9H2X9; AID 1456; KCC2 cells, thallium flux FluoZin-2 fluorescence; B-score of Tl+ flux slope (higher = more flux/activation; lower = inhibition) at 10 µM; 2.2% of 190,000 active;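 active = thallium flux slope and its plate-corrected score both differing from the plate sample mean at a set confidence after two filtering rounds, in either direction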;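 note: slope of fluorescence scaled to starting intensity during 10 to 20 s after thallium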
EP2 mod: modulators of human EP2 prostaglandin E2 receptor; P43116; EP2-expressing cells, cAMP HTRF FRET, PGE2 co-stimulation; induction, % at 25 µM; 0.83% of 260,000 active;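 active = compounds whose cAMP rise, as percent of the full-agonist control response, exceeds 60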;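 note: rat C6 glioma line stably carrying human EP2 under a CMV promoter; the protocol text gives 20 µM as final concentration; 100% = response of wells given 1 µM PGE2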
Target sequence (P43116 whole entry, looked up): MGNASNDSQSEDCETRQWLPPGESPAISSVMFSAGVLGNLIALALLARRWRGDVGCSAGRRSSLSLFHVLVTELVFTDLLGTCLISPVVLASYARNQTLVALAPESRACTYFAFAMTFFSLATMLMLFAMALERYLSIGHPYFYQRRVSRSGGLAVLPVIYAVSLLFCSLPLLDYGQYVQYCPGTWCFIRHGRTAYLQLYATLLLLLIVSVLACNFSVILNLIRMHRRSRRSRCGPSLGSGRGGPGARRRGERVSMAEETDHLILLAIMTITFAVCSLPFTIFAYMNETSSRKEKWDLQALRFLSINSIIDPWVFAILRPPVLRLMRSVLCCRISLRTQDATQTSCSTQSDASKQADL
PGE2 EP2 inh: EP2 receptor (human) inhibition; C6 glioma cells expressing human EP2, cAMP TR-FRET; cells stimulated with saturating PGE2; 0.52% of 260,000 active; inhibition, % at 25 µM; P43116;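 active = percent inhibition above 40 after rounding to a whole number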;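 note: rat C6 glioma host cells with rolipram phosphodiesterase inhibitor present; the protocol text gives 20 µM as final concentration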
S1P3 antagonist: S1P3 (human) receptor antagonism | AID 485 | CHO S1P3 NFAT-BLA reporter, FRET fluorescence, antagonist mode | 0.27% of 170,000 active | inhibition, % at 4.98 µM;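 active = inhibition above the plate cutoff, the mean inhibition of test wells on that plate plus 3 SD, cut at about 28% in these data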;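 note: cells challenged with S1P at its EC80 of 0.8 µM; blue over green emission ratio from cleaved BLA substrate after 4 h stimulation; 0% = S1P-stimulated wells and 100% = unstimulated DMSO-only wells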
Target sequence (Q99500 whole entry, looked up): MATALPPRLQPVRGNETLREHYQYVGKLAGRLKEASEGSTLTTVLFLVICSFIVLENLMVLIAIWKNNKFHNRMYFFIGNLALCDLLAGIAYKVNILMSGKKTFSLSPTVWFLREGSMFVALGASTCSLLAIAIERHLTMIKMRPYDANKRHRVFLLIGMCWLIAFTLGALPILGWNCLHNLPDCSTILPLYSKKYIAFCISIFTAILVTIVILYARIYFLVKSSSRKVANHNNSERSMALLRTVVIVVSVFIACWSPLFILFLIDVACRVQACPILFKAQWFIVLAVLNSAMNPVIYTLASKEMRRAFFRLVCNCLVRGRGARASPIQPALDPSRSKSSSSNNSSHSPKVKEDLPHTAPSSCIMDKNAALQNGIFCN
KCC2 sec1: confirmation of human KCC2 transport modulators. normalised thallium flux (F/F0 slope) at 10 µM. 15% of 3,700 active. shares compounds with KCC2 mod. HEK293-KCC2, thallium flux, FluoZin2 fluorescence; hits give high values;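 active = thallium flux slope above the same plate's solvent-only control mean plus 3 SD; inconclusive = the two replicate wells disagree; inactive = no significant difference from solvent-only control wells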
KCC2 bumet counter: thallium flux persisting under bumetanide in KCC2 cells, counter-screen secondary assay; shares compounds with KCC2 mod; HEK293-KCC2 + bumetanide/ouabain, thallium flux FluoZin2; hits give high values; normalized thallium flux at 10 µM; 49% of 3,700 active;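 active = thallium entry rate above the same plate's blocked-transporter control wells by more than 3 SD; inconclusive = the two repeat wells disagree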;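 note: raw slope of fluorescence over initial fluorescence between 10 and 20 s after thallium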
KCC2 secondary2: confirmation of human KCC2 transport modulators | shares compounds with KCC2 mod | HEK293-KCC2, thallium flux FluoZin2 fluorescence; actives lie on both sides; F/F0 rise rate, 10–20 s post-thallium | normalized thallium flux at 10 µM | 23% of 3,700 active;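 active = thallium flux slope more than 3 SD above or below the plate's solvent-only control mean, mostly below; inconclusive = the two repeat wells disagreed; inactive = no significant shift from solvent-only controls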;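 note: raw slope with 0.1% DMSO as baseline and bumetanide as block control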
HEK293 Tl flux: acts in parental HEK cells, KCC2 counter-screen; HEK293 parental cells, thallium flux FluoZin2, ouabain; baseline-ratio fluorescence slope, 10–20 s after thallium; thallium flux rate (normalised fluorescence) at 10 µM; shares compounds with KCC2 mod; 46% of 3,700 active;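 active = thallium flux rate significantly above the same plate's solvent-only control wells, beyond their mean plus 3 SD; inconclusive = the two replicate wells gave conflicting results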
KCC2 retest ouab: modulates human KCC2 on retest with ouabain; shares compounds with KCC2 mod; HEK293-KCC2, thallium flux FluoZin2 fluorescence; bidirectional: low = inhibitor, high = activator; raw Tl+ flux slope (below DMSO = inhibition, above = activation) at 10 µM; 48% of 3,700 active;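 active = thallium flux slope beyond 3 SD from same-plate DMSO control mean in most replicates, usually higher, sometimes lower; inconclusive = repeat tests gave conflicting results; inactive = no significant difference from controls in most replicates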;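 note: slope of initial-normalized fluorescence between seconds 10 and 20 after thallium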
HEK counter2: acts in parental HEK cells, second KCC2 counter-screen; thallium flux slope at 10 µM; HEK293 parental, thallium flux FluoZin-2 fluorescence slope; shares compounds with KCC2 mod; 33% of 3,700 active;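 active = thallium flux slope above the same plate's solvent-control mean plus 3 SD in both duplicate wells; inconclusive = duplicate wells that disagreed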;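 note: run without ouabain in cells lacking the KCC2 cotransporter; slope of fluorescence scaled to its starting value between 10 and 20 s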
The depositor's hits bear a star; ? = inconclusive; · = no result given.

SMILES | KCC2 mod | EP2 mod | PGE2 EP2 inh | S1P3 antagonist | KCC2 sec1 | KCC2 bumet counter | KCC2 secondary2 | HEK293 Tl flux | KCC2 retest ouab | HEK counter2
CCc1c(C)nc2ncnn2c1NCc1ccc(OC)cc1 | · | -31 | 11 | · | · | · | · | · | · | ·
COc1cc(OC)cc(OCC(O)Cn2c(C(C)C)nc3ccccc32)c1 (configuration not stated) | · | 21 | 5 | · | · | · | · | · | · | ·
O=C(Cn1nc(-c2ccc(F)cc2)n(-c2ccncc2)c1=O)NC1CCCC1 | · | -18 | · | · | · | · | · | · | · | ·
CCOc1ccc(S(=O)(=O)NCc2ccncc2)cc1 | · | -6 | 6 | · | · | · | · | · | · | ·
O=c1c2cccnc2[nH]c(=S)n1CCCN1CCN(c2ccccc2F)CC1 | 20* | -19 | · | 4 | 0.013* | 0.076* | 0.038 | 0.039* | 0.058* | 0.013*
O=C(CCCn1c(=O)[nH]c2cc(Cl)ccc2c1=O)NCC1CCCO1 (configuration not stated) | 8.6* | 0 | · | -46 | 0.01 | 0.0064 | 0.031 | 0.0069 | 0.021 | ?
C=CCn1c(SCc2ccc(C(=O)O)cc2)nc2sc(C)c(C)c2c1=O | 46* | 52 | 15 | 4 | 0.021* | 0.053* | ? | 0.035* | 0.05* | 0.014*
COc1ccc(C(=O)NNC(=O)C(=O)NCc2ccccc2)cc1 | · | 52 | 8 | -20 | 0.016 | 0.019* | 0.029 | 0.017* | 0.022* | 0.018*
CCc1nnc(NC(=O)CSc2nnc(-c3ccncc3)n2CC)s1 | · | 7 | 8 | · | · | · | · | · | · | ·
O=C(c1ccc(N2CCCCCC2)c([N+](=O)[O-])c1)N1CCc2ccccc21 | -6.7* | 15 | 5 | -5 | 0.015 | ? | 0.023* | 0.0071 | 0.012 | 0.0094
COc1ccc(NC(=O)CSc2nccn2-c2ccccc2)c(OC)c1 | -0.093 | -2 | 10 | -38 | · | · | · | · | · | ·
C/C(=N/NC(N)=S)c1ccc(Br)s1 | 19* | -64 | 7 | 13 | 0.011 | 0.032* | 0.031 | 0.014* | 0.027 | ?
N=C1SC(c2ccccc2)C(=O)N1c1ncc(Cc2ccccc2Cl)s1 (configuration not stated) | 5.8* | 23 | 17 | -9 | 0.0071 | 0.02* | 0.031 | 0.016* | ? | 0.02*
CC(/C=N/n1c(-c2ccco2)n[nH]c1=S)=C\c1ccco1 | 4.7* | 34 | 3 | -20 | 0.0082 | 0.027* | 0.038 | 0.018* | 0.028* | 0.02*
O=C(NC(=S)Nc1ccccc1[N+](=O)[O-])c1ccccc1Cl | 19* | -12 | 9 | 10 | ? | 0.034* | 0.035 | 0.019* | 0.03* | 0.013*
Cc1ccc(N(CC(=O)NC2CCCCC2)C(=O)c2ccc(C)s2)c(C)c1 | · | 0 | 7 | · | · | · | · | · | · | ·
N#Cc1cc(C(=O)c2cc(Cl)ccc2O)cn(-c2ccccc2)c1=O | -5* | -10 | 4 | -1 | 0.0097 | 0.0052 | 0.034 | 0.0075 | 0.025 | 0.01
O=c1c2ccccc2[nH]c(=S)n1CCC1=CCCCC1 | 38* | 19 | 10 | -8 | ? | 0.082* | 0.048* | 0.032* | 0.043* | 0.026*
COC(=O)NCC12CC3CC(C1)CC(CNC(=O)OC)(C3)C2 | 0.12 | 10 | 8 | · | 0.0075 | 0.0044 | 0.028 | 0.0071 | 0.019 | 0.0096
CNC(=S)N(Cc1cc2cc(OC)c(OC)cc2[nH]c1=O)C1CCCC1 | -4.2* | 26 | 10 | -19 | 0.0094 | 0.0061 | 0.031 | ? | 0.019 | 0.0098
O=S(=O)(CCOc1ccccc1)c1nc2ccccc2[nH]1 | · | 4 | 4 | -22 | 0.0077 | 0.0059 | 0.036 | 0.0044 | 0.018 | 0.011
Cc1cc(C)c(O)c(C2(O)C(=O)c3ccccc3C2=O)c1 | -0.3 | -9 | 5 | 15 | · | · | · | · | · | ·
CCOC(=O)c1c(N/N=C/c2ccncc2)n[nH]c1C | 18* | -15 | 9 | 6 | 0.016 | 0.0042 | 0.03 | ? | 0.016 | 0.0092
O=C(N/N=C1\CCCc2ccccc21)c1cccc(Br)c1 | 5.9* | -4 | 5 | -1 | ? | 0.022* | 0.029 | 0.011* | ? | ?
CC(Sc1nnnn1-c1ccccc1)C(=O)Nc1ccc(Cl)cn1 (configuration not stated) | -4.4* | 12 | 6 | -8 | 0.0073 | 0.0043 | 0.026* | 0.006* | 0.015* | ?
SMILES | KCC2 mod | EP2 mod | PGE2 EP2 inh | S1P3 antagonist | KCC2 sec1 | KCC2 bumet counter | KCC2 secondary2 | HEK293 Tl flux | KCC2 retest ouab | HEK counter2
CC(C)N(C(=O)CN1C(=O)N2CCN=C2c2ccccc21)C(C)C | · | -37 | 8 | · | · | · | · | · | · | ·
O=C(NCc1cccs1)C1CCN(c2nc3ccccc3o2)CC1 | · | 5 | · | -11 | 0.0076 | 0.0063 | 0.033 | 0.0043 | 0.016* | 0.011
COc1ccc(CC(=O)Nc2nnc(Cc3ccccc3)s2)cc1OC | · | -36 | 4 | · | · | · | · | · | · | ·
CC(C)C(=O)Nc1nnc(SCC(=O)N(C(C)C)C(C)C)s1 | · | -5 | 4 | · | · | · | · | · | · | ·
CCOC(=O)c1c(NC(=O)CNCC(O)CO)sc(C)c1C (configuration not stated) | · | 7 | 22 | -12 | · | · | · | · | · | ·
O=C(COc1ccc2ccccc2c1)Nc1cccc(C(=O)Nc2ccccc2C(=O)O)c1 | -4.7* | -75 | 10 | 12 | ? | 0.0055 | 0.024* | ? | 0.014* | ?
CCOc1ccccc1N=c1oc2c(OC)cccc2cc1C(=O)Nc1nccs1 | · | 27 | 4 | · | · | · | · | · | · | ·
Cc1onc(-c2ccccc2)c1C(=O)NNC(=S)NC(=O)/C=C/c1ccccc1 | 6.3* | -2 | 6 | -5 | 0.013* | 0.037* | 0.035 | 0.017* | 0.035* | 0.012*
O=C(Oc1cc(-c2ccccc2)no1)c1ccc(Cl)cc1 | -5.5* | 17 | 12 | · | 0.0083 | 0.0064 | 0.033 | 0.0072 | 0.021 | 0.0096
Fc1ccc(CSc2nncn2NCc2ccccc2)cc1 | -1.7 | 17 | 16 | · | · | · | · | · | · | ·
O=C1CCN2C=Nc3sc4c(c3C2=N1)CCCC4 | · | -10 | 5 | · | · | · | · | · | · | ·
CCOc1ccc(N(CC(=O)Nc2c(C)n(C)n(-c3ccccc3)c2=O)S(=O)(=O)c2ccccc2)cc1 | -2.8* | 35 | 12 | -2 | 0.0093 | 0.0068 | 0.031 | 0.0082 | 0.018 | 0.011
CCn1c(SCC(=O)c2cc(C)ccc2C)nnc1-c1ccco1 | · | -32 | 16 | · | · | · | · | · | · | ·
Cc1cccc(NC(=S)N=Nc2c(O)[nH]c3ccccc23)c1 | 17* | -23 | 11 | 5 | ? | 0.032* | 0.028 | 0.015* | 0.046* | ?
Cc1cc(C)n(-c2nc3ccccc3c3nc(C)nn23)n1 | 1.4 | 12 | 10 | -10 | · | · | · | · | · | ·
COCCCNC(=O)c1cc2c(n(-c3ccc(OC)cc3)c1=O)CC(C)(C)CC2=O | · | 3 | 8 | · | · | · | · | · | · | ·
